According to PubChem BioAssay (EPA / NIEHS):
Active and inactive are the calls of the source. How the source made its calls: active means hit-call score of the fitted dose curve at least 0.9, where 1 is the maximum; inactive means score below 0.9.

Assays:
[1] = ATG_M_32_CIS: Attagene CIS-FACTORIAL HepG2 Assay for M32 Transcription Factor (Internal Marker) (AID 2282949); conditions: HepG2 Attagene cis-factorial M32 reporter, mRNA; actives raise or lower the signal;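 further: background control marker of the multiplexed CIS panel rather than a real target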
Procedure, shortened: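 Fluorescent capillary electrophoresis peaks of HpaI-digested, FAM-labelled RT-PCR reporter products give the signal. Source: transiently transfected human liver HepG2 cells, 24 h after chemical dosing; bidirectional fitting against DMSO.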

[2] = ATG_M_06_CIS: Attagene CIS-FACTORIAL HepG2 Assay for M06 Transcription Factor (Internal Marker) (AID 2282950); conditions: HepG2 Attagene CIS-FACTORIAL M06 internal marker reporter; actives raise or lower the signal
Procedure, shortened: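 HepG2 cells transiently transfected with cis-regulated multiple reporter transcription units were exposed to chemical for 24 h; reporter mRNA was quantified by RT-PCR, 6-FAM primer labelling, HpaI digestion and capillary electrophoresis, fitted bidirectionally against DMSO.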

[3] = target: Hypoxia-inducible factor 1-alpha (Homo sapiens) (UniProt Q16665); experiment: ATG_HIF1a_CIS: Attagene CIS-FACTORIAL HepG2 Assay for human Hypoxia Inducible Factor 1 (HIF1A) (AID 2282951); conditions: HepG2 Attagene cis-factorial HIF1a reporter transcription; actives raise or lower the signal
Procedure, shortened: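 Measures endogenous transcription-factor activity through cis-regulated reporter mRNA in HepG2. Cells dosed 24 h; transcripts quantified by RT-PCR with 6-FAM-labelled products separated by capillary electrophoresis; DMSO serves as negative control.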

[4] = target: Hepatocyte nuclear factor 6 (Homo sapiens) (UniProt Q9UBC0); experiment: ATG_HNF6_CIS: Attagene CIS-FACTORIAL HepG2 Assay for human Hepatocyte Nuclear Factor 6 (HNF6) (AID 2282952); conditions: HepG2 Attagene cis-factorial HNF6 reporter transcription; actives raise or lower the signal
Procedure, shortened: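 HepG2 cells transiently transfected with cis-element-driven multiple reporter transcription units, dosed 24 h; reporter mRNA quantified by RT-PCR, FAM primer extension, HpaI digestion and capillary electrophoresis; bidirectional fit versus DMSO baseline.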

[5] = target: Heat shock factor protein 1 (Homo sapiens) (UniProt Q00613); experiment: ATG_HSE_CIS: Attagene CIS-FACTORIAL HepG2 Assay for human Heat Shock Transcription Factor 1 (HSE) (AID 2282953); conditions: HepG2 HSE cis-reporter, Attagene RNA transcription; actives raise or lower the signal
Procedure, shortened: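 HepG2 cells transiently transfected with multiple reporter transcription units under cis-regulatory promoter control, measuring endogenous transcription factor activity. After 24 h chemical exposure, reporter mRNA quantified by RT-PCR, fluorescent labelling, HpaI digestion and capillary electrophoresis; bidirectional fit versus DMSO.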

[6] = ATG_MRE_CIS: Attagene CIS-FACTORIAL HepG2 Assay for human Metal Responsive Element (MRE) (AID 2282954); conditions: HepG2 MRE cis-reporter transcription, Attagene multiplex; actives raise or lower the signal
Procedure, shortened: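 HepG2 cells transiently transfected with cis-element-driven reporter units; mRNA measured 24 h after dosing. Reporter transcripts quantified by RT-PCR, FAM labelling, HpaI digestion and capillary electrophoresis; bidirectional fit versus DMSO.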

[7] = ATG_PBREM_CIS: Attagene CIS-FACTORIAL HepG2 Assay for human Phenobarbital-responsive Enhancer Module (PBREM) (AID 2282955); conditions: HepG2 PBREM cis-reporter, Attagene multiplexed transcription; actives raise or lower the signal
Procedure, shortened: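 Fluorescence of labelled reporter cDNA fragments, resolved by capillary electrophoresis, gives mRNA induction in transfected HepG2 cells treated for 24 h; DMSO serves as negative control and baseline.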

[8] = target: Paired box protein Pax-6 (Homo sapiens) (UniProt P26367); experiment: ATG_Pax6_CIS: Attagene CIS-FACTORIAL HepG2 Assay for human Paired Box 6 (PAX6) (AID 2282956); conditions: HepG2 CIS-FACTORIAL PAX6 reporter transcription, RNA readout; actives raise or lower the signal
Procedure, shortened: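 HepG2 cells transiently transfected with cis-promoter-driven multiplexed reporter units sensing endogenous transcription factor activity; 24 h chemical exposure. Reporter mRNA quantified by RT-PCR, 6-FAM labelling, HpaI digestion and capillary electrophoresis; bidirectional fit versus DMSO baseline.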

[9] = ATG_PXRE_CIS: Attagene CIS-FACTORIAL HepG2 Assay for human Pregnane X Receptor Element (PXRE) (AID 2282957); conditions: HepG2 Attagene CIS-FACTORIAL PXRE reporter, mRNA; actives raise or lower the signal
Procedure, shortened: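 HepG2 cells transiently transfected with cis-regulated multiple reporter transcription units; endogenous factor activity measured as reporter mRNA 24 h after dosing. RT-PCR, fluorescent primer extension, HpaI digestion, capillary electrophoresis; bidirectional fit versus DMSO baseline.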

[10] = ATG_RORE_CIS: Attagene CIS-FACTORIAL HepG2 Assay for human RAR-related Orphan Receptor Element (RORE) (AID 2282959); conditions: HepG2 Attagene cis-factorial RORE reporter, mRNA; actives raise or lower the signal
Procedure, shortened: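 Cells were HepG2 carrying transfected cis-regulated reporter constructs, dosed for 24 hours. Total RNA was reverse-transcribed and reporter cDNA amplified, fluorescently labeled and sized by capillary electrophoresis. Activity was fitted bidirectionally relative to DMSO.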

[11] = ATG_Sox_CIS: Attagene CIS-FACTORIAL HepG2 Assay for human SRY-box transcription factor (SOX) (AID 2282960); conditions: HepG2 Attagene cis-factorial SOX reporter, mRNA; actives raise or lower the signal
Procedure, shortened: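 Transient MRTU transfection of HepG2; 24 h compound incubation; TriZol RNA, oligo(dT) RT, PCR, 6-FAM primer extension, HpaI cut, CE. Bidirectional fit, DMSO = baseline.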

[12] = target: Transcription factor Sp1 (Homo sapiens) (UniProt P08047); experiment: ATG_Sp1_CIS: Attagene CIS-FACTORIAL HepG2 Assay for human Specificity Protein 1 (Sp1) (AID 2282961); conditions: HepG2 Sp1 cis-reporter transcription, actives raise or lower the signal
Procedure, shortened: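 Endogenous Sp1 activity was gauged in human liver HepG2 cells bearing transfected reporter units under a cis-regulating promoter. After 24 h dosing, reporter mRNA was quantified by RT-PCR with capillary electrophoresis, and activity fitted bidirectionally versus DMSO.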

[13] = ATG_SREBP_CIS: Attagene CIS-FACTORIAL HepG2 Assay for human Sterol Regulatory Element Binding (SREBP) (AID 2282962); conditions: HepG2 Attagene cis-factorial SREBP reporter, mRNA; actives raise or lower the signal
Procedure, shortened: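 HepG2 cells transiently transfected with multiplexed cis-promoter reporter units sensing endogenous transcription factors; reporter mRNA measured 24 h after dosing by RT-PCR, 6-FAM labeling, HpaI digestion and capillary electrophoresis. Bidirectional fit versus DMSO.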

[14] = target: Signal transducer and activator of transcription 3 (Homo sapiens) (UniProt P40763); experiment: ATG_STAT3_CIS: Attagene CIS-FACTORIAL HepG2 Assay for human Signal Transducer and Activator of Transcription 3 (STAT3) (AID 2282963); conditions: HepG2, Attagene cis-factorial STAT3 reporter transcription; actives raise or lower the signal
Procedure, shortened: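 HepG2 cells transiently transfected with multiple cis-element-driven reporter units report endogenous transcription factor activity. After 24 h compound exposure, reporter mRNA is measured by RT-PCR, 6-FAM labelling, HpaI digestion and capillary electrophoresis. Fitted bidirectionally versus DMSO.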

[15] = ATG_TA_CIS: Attagene CIS-FACTORIAL HepG2 Assay for human TA Basal Promoter (AID 2282964); conditions: HepG2 Attagene CIS-factorial TA basal promoter reporter; actives raise or lower the signal
Procedure, shortened: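 HepG2 cells transiently transfected with multiplexed cis-promoter reporter units, dosed 24 h. Reporter mRNA measured by RT-PCR, 6-FAM labelling, HpaI digestion and capillary electrophoresis; bidirectional fit versus DMSO baseline, serving as background control.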

[16] = ATG_TCF_b_cat_CIS: Attagene CIS-FACTORIAL HepG2 Assay for human T-Cell-Factor with beta-catenin (TCF/b-cat) (AID 2282965); conditions: HepG2 TCF/beta-catenin cis-reporter transcription, actives raise or lower the signal
Procedure, shortened: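 Cells of the HepG2 line carry transiently transfected reporter units whose promoters respond to endogenous factors. Twenty-four hours post-dosing, reporter mRNA induction is measured by fluorescent RT-PCR and capillary electrophoresis, with DMSO as baseline.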

[17] = ATG_TGFb_CIS: Attagene CIS-FACTORIAL HepG2 Assay for human Transforming Growth Factor (TGF) (AID 2282967); conditions: HepG2 Attagene CIS TGFb reporter, mRNA transcription; actives raise or lower the signal
Procedure, shortened: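 HepG2 cells transiently transfected with cis-promoter-driven multiplexed reporter units; 24 h compound exposure. Reporter mRNA measured by RT-PCR, 6-FAM labeling, HpaI digestion and capillary electrophoresis; bidirectional fit versus DMSO baseline.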

[18] = ATG_VDRE_CIS: Attagene CIS-FACTORIAL HepG2 Assay for human Vitamin D Receptor Element (VDRE) (AID 2282968); conditions: HepG2 VDRE cis-reporter transcription, actives raise or lower the signal
Procedure, shortened: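 Transiently transfected HepG2 cells carrying cis-regulated reporter transcription units were exposed for 24 h. Reporter mRNA was measured by RT-PCR with fluorescent labelling and capillary electrophoresis, and fitted in both directions against DMSO.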

[19] = ATG_PPRE_CIS: Attagene CIS-FACTORIAL HepG2 Assay for human Peroxisome Proliferator-activated Response Element (PPRE) (AID 2282958); conditions: HepG2 PPRE cis-element reporter, Attagene transcription factor profiling; actives raise or lower the signal
Procedure, shortened: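 Cells are first transfected transiently with the multiplexed reporter library, then dosed for 24 h. Total RNA is reverse-transcribed, amplified, fluorescently end-labeled and HpaI-cut before capillary electrophoresis; activity is fitted bidirectionally against DMSO controls.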

[20] = ATG_TAL_CIS: Attagene CIS-FACTORIAL HepG2 Assay for human TAL Basal Promoter (AID 2282966); conditions: HepG2 Attagene cis-factorial TAL promoter reporter; actives raise or lower the signal;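 further: background control endpoint measuring basal TAL promoter reporter mRNA not a specific factor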
Procedure, shortened: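 HepG2 cells were transiently transfected with promoter-driven multiplexed reporter units and dosed for 24 h. Reporter mRNA was measured by RT-PCR with capillary electrophoresis fluorescence; bidirectional fits used DMSO as baseline, serving as a background control.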

Measured: AC50

Heat shock factor protein 1 (Homo sapiens), sequence (Q00613 whole entry, looked up): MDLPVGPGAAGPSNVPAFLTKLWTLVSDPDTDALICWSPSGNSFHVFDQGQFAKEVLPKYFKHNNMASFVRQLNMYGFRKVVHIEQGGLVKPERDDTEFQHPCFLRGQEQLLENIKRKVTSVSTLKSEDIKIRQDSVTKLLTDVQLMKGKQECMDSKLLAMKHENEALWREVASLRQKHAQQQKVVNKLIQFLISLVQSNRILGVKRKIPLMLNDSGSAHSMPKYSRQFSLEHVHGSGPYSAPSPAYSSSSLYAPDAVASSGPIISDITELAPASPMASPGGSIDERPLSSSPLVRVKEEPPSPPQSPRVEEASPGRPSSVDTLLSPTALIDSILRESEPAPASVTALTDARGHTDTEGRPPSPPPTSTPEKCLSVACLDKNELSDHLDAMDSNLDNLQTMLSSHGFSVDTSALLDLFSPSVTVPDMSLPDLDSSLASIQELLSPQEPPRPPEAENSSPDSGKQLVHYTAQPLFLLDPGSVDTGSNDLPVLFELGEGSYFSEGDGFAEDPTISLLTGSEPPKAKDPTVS
Signal transducer and activator of transcription 3 (Homo sapiens), sequence (P40763 whole entry, looked up): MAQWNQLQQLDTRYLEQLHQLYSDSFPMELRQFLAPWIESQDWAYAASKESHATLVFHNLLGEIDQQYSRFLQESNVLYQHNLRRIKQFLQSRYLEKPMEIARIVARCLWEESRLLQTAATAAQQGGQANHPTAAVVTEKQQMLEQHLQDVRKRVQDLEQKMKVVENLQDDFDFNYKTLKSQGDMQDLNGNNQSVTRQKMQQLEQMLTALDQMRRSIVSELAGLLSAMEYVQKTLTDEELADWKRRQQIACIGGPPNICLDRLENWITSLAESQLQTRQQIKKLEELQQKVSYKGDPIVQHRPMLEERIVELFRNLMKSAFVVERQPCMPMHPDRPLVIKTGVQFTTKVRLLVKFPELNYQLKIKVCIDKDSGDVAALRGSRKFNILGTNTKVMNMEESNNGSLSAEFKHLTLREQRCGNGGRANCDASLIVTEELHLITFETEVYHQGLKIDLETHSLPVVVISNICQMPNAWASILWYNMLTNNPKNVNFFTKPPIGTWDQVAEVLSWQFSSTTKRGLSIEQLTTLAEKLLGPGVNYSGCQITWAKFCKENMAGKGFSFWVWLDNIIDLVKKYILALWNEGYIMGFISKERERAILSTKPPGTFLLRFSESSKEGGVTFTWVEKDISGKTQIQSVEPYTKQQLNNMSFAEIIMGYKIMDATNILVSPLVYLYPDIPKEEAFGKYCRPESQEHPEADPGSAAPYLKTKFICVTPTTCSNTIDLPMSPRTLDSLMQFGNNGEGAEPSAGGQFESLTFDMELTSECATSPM
Paired box protein Pax-6 (Homo sapiens), sequence (P26367 whole entry, looked up): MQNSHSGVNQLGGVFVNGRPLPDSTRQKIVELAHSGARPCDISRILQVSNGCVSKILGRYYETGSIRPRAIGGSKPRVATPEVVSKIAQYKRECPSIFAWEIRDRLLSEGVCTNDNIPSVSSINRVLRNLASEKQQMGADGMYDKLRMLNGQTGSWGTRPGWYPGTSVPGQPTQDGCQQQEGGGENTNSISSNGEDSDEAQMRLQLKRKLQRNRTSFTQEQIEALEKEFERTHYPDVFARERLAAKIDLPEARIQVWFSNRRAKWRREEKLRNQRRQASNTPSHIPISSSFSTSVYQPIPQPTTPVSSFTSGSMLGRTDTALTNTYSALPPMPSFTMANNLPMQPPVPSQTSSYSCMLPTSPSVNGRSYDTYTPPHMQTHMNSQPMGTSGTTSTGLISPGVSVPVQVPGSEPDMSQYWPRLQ
Hypoxia-inducible factor 1-alpha (Homo sapiens), sequence (Q16665 whole entry, looked up): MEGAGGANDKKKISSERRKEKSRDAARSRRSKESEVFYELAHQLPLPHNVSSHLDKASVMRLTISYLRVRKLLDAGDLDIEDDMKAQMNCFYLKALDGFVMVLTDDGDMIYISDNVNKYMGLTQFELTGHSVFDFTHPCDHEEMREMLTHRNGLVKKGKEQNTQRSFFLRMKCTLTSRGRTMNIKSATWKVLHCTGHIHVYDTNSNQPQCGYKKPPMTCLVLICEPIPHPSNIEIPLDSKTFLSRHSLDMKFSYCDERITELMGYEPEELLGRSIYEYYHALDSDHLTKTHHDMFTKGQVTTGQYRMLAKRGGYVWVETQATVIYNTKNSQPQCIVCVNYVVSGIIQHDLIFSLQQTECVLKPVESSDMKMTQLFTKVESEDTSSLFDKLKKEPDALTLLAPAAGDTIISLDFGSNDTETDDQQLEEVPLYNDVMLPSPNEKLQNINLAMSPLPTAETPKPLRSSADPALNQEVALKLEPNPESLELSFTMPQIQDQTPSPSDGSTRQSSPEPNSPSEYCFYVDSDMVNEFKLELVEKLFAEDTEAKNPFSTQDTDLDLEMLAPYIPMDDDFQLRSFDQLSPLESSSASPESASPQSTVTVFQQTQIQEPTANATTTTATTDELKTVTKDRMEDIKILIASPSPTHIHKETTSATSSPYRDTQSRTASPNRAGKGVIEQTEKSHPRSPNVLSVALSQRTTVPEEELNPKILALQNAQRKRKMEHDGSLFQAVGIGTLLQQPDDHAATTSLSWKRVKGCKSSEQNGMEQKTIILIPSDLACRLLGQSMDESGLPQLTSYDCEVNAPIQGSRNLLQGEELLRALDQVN
Hepatocyte nuclear factor 6 (Homo sapiens), sequence (Q9UBC0 whole entry, looked up): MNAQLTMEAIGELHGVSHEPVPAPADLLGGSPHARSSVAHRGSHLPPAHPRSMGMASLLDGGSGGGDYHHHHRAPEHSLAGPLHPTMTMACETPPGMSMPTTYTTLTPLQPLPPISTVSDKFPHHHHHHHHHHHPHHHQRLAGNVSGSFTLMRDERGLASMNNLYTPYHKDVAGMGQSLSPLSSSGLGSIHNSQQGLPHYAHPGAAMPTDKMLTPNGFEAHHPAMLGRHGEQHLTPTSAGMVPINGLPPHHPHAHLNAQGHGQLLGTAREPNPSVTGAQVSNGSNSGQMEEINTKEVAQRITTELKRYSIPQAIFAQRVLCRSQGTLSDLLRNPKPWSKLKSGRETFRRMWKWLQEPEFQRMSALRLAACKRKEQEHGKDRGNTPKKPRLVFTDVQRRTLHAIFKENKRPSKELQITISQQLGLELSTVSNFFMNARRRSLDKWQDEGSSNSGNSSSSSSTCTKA
Transcription factor Sp1 (Homo sapiens), sequence (P08047 whole entry, looked up): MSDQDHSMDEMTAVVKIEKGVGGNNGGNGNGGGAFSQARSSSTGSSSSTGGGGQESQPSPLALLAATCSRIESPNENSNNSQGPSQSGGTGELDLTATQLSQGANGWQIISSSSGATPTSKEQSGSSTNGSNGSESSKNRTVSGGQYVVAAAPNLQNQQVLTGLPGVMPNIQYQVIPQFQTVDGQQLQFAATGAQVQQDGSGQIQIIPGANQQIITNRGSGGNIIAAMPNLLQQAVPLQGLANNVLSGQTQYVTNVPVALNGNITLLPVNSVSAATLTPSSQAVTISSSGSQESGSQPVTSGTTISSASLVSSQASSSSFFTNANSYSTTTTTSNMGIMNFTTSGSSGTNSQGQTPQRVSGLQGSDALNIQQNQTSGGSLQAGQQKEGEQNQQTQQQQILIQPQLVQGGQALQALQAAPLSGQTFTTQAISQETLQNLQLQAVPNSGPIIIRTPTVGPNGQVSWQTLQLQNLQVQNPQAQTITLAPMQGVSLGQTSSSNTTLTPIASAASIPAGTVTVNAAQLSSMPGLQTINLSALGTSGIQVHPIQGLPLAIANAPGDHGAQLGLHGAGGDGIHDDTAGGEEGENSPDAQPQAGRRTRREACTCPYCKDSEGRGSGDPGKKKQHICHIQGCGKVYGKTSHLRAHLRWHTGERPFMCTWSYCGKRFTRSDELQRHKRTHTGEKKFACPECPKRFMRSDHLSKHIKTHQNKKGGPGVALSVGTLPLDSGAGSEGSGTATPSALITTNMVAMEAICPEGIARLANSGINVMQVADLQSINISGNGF

O=C(OC(=O)C(F)(F)C(F)(F)F)C(F)(F)C(F)(F)F
not listed: [19] | [20]
inactive: all other assays above

Oc1cccc2c(O)cccc12
active: [9] 27.1 µM
not listed: [13]
inactive: all other assays above

CCCCc1ccc2ccccc2c1S(=O)(=O)O
active: [9] 2.52 µM | [18] 6.19 µM
not listed: [13]
inactive: all other assays above

NC(C(F)(F)F)C(F)(F)F
not listed: [19]
inactive: all other assays above

NS(=O)(=O)O
not listed: [10] | [17]
inactive: all other assays above

CCCCCCCCCC=CCC1CC(=O)OC1=O (stereo unspecified)
active: [13] 67.9 µM
not listed: [19] | [20]
inactive: all other assays above
